Screens (PubChem BioAssay)
GPT2 inhibitor: blocks human glutamate pyruvate transaminase 2. Recombinant GPT2, coupled pyruvate oxidase/HRP Amplex Red fluorescence. Potency, µM (doses to about 57.7 µM), for inactives: at the top dose activity change, negative = inhibition, hits mostly inhibitors. 100,000 tested, 0.25% active; further: nearly all actives have a fitted effect of over 60% in size
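Recombinant GPT2 (10ng/uL) with 250uM a-KG and 2mM L-alanine, 30 min at room temperature, in HEPES pH 7.5 buffer. Pyruvate detected by pyruvate oxidase/HRP/Amplex Red fluorescence after 30 min in the dark; AOA (50uM) as positive control.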
3T3 cytotox: NIH 3T3 cell cytotoxicity | NIH 3T3 viability, CellTiter-Glo ATP luminescence, 48-72 h | Potency, µM (highest dose often 96.7 µM), for inactives: at the top dose activity change, negative = cytotoxicity, actives largely listed as inhibitors | 94,000 tested, 4.3% active | AID 1345082; further: nearly all actives have a fitted effect of over 55% in size
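Cytotoxicity was measured by CellTiter-Glo ATP luminescence after 48 or 72 h compound exposure at 37 °C. Mouse NIH 3T3 fibroblasts were seeded at 400 cells/well and dosed by 23 nL pin transfer.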
Luciferase inh: blocks purified firefly luciferase enzyme activity; 76,000 tested, 2.5% active; P08659; AID 1347043; purified P. pyralis luciferase, luminescence, biochemical; Potency, µM (top dose mostly 115 µM), most hits filed as inhibitors; further: nearly all actives have a fitted effect of over 65% in size
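Purified 10nM P. pyralis luciferase with 10uM D-luciferin and 10uM ATP in 50mM Tris acetate pH 7.5, 10mM Mg acetate, 0.01% Tween-20, 0.05% BSA. qHTS titration; luminescence read by CCD imager.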
HEK293 tox: kills HEK 293 cells. AID 1345083. Potency, µM (titrated, usually from 115 µM), inactives show at the top dose activity change, negative = cytotoxicity, usual class: inhibitors. HEK 293 viability, ATP luminescence (CellTiter-Glo), 48-72 h. 94,000 tested, 6.6% active; further: nearly all actives have a fitted effect of over 60% in size
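Cytotoxicity was scored by loss of ATP-coupled luminescence (CellTiter-Glo) in HEK 293 cells. Compound treatment ran 48 or 72 hr at 37 degree Celsius, 5% CO2, 95% humidity.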
hNpr1 antagonist: antagonists of human natriuretic peptide receptor Npr1 | P16066 | Potency, µM (top dose mostly 46.3 µM), inactives show at the highest dose activity change, negative = inhibition, usual class: inhibitors | 76,000 tested, 1.6% active | HEK293 hNpr1 GloSensor cGMP, ANP-stimulated luminescence; calls by dose curve; further: nearly all actives have a fitted effect of over 60% in size
Target sequence (P16066 whole entry, looked up): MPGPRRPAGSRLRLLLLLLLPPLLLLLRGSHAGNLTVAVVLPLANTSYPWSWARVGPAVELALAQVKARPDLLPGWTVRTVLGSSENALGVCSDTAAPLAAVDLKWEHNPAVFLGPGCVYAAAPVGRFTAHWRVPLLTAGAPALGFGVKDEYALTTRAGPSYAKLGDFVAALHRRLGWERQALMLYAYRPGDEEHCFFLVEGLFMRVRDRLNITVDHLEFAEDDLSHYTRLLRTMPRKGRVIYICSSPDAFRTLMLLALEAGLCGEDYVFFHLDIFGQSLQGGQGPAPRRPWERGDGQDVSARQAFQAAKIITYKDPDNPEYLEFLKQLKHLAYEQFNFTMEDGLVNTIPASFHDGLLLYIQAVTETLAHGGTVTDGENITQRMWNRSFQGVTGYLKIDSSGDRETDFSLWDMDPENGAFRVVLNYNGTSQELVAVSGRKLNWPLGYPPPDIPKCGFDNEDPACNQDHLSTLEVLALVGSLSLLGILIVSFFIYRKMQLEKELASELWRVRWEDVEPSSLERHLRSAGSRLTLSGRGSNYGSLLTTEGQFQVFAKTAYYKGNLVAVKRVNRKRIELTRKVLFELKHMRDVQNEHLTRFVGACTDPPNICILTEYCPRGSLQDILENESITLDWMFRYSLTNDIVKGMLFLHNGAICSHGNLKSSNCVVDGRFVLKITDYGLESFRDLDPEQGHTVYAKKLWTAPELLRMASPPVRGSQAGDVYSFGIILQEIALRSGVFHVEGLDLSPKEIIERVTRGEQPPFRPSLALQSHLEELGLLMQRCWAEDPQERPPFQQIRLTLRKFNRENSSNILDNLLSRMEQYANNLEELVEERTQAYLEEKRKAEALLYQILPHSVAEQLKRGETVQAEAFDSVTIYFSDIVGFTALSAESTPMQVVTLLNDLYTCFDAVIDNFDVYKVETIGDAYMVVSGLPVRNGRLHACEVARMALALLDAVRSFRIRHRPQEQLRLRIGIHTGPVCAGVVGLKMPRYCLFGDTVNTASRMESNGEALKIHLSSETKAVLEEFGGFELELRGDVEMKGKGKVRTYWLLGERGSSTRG
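HEK293 cells stably expressing human Npr1 and cGMP GloSensor pGS-40F, loaded 2 h with 2% GloSensor reagent, given compound 30 min at room temperature. Luminescence read before and 20 min after 0.1 nM hNppA.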
Active calls of the source: *; i = inactive; ? = inconclusive; . = no result given; ! = a repeat was not active; [ ] = dose if it differs, or a comment. Compounds with a hit are over-represented: about 10% of the library has one in this group of screens. Unless noted, the call rests on the fitted dose curve; in most records, active means well fitted curve in the direction sought with a large enough effect; inconclusive means small, poorly fitted or top-dose-only effect, or another doubt; inactive means no such curve, though single readings can be large; an effect the other way counts as inactive or inconclusive. On the % scale 0 is the no-effect control and ±100 the full control effect; potency means the concentration at half of the fitted maximal effect.

SMILES	GPT2 inhibitor	3T3 cytotox	Luciferase inh	HEK293 tox	hNpr1 antagonist
COc1ccc(C2(C(=O)N3CCCCCC3c3nc(C4CC4)no3)CC2)cc1 (stereo not given)	i	?	i	?	-15%
CCc1c(C)nc(-c2ccc(F)cc2)n(CC(=O)Nc2ccc(OC)c(OC)c2)c1=O	-18%	-2%	i	-29%	-1%
COc1ccccc1-c1cc2c(ccn2C)c(C(=O)NCC2CCN(C)C(=O)C2)n1 (stereo not given)	i	79µM*	i	-15%[172 µM]	3%[70.6 µM]
O=C(c1ccccc1Cl)N1CCC2(CC1)Cc1ccccc1NC2=O	?	?	i	45µM*	5%
CCCc1noc(-c2cn(C3CCN(C(=O)c4ccc(C#N)cc4)CC3)nn2)n1	2%	?	i	-2%	-12%
COc1ccccc1-c1ccc(CN2CCC(N[S+](=O)([O-])c3ccccc3)C2)cc1 (stereo not given)	.	32µM*	.	35µM*	.
CCOCC1(C)COc2ccc(C(=O)Nc3cccc(OC)c3)cc2N1 (stereo not given)	-25%[88.5 µM]	-30%[138 µM]	20µM*	?	-4%[70.6 µM]
O=C(Cc1ccc(F)cc1)N1CCc2nc(-c3ccccc3)nc(-c3ccc(Cl)cc3)c2C1	4%	?	.	?	.
CCc1nc2c(c(-c3ccc(OC)cc3)n1)CN([S+](=O)([O-])c1cccc(OC)c1)CC2	4%	28µM*	.	-31%	.
CCOC(=O)C1=C(C)N=C2SC=C(CC(=O)NCC3CC3)N2C1c1ccccc1OC (stereo not given)	0%	-16%	i	?	-3%
O=C(Cc1ccsc1)N1CCC(n2cc(-c3nc(-c4ccccc4)no3)nn2)C1 (stereo not given)	i	-27%	56µM*	?	-28%
O=c1cc2c(nn1Cc1ccc(OC(F)(F)F)cc1)CCCCC2	-6%	?	i	45µM*	-21%
CNC(=O)c1cc(-c2cccc(NC(C)=O)c2)cc2c1OCCN2Cc1cccnc1	-3%[88.5 µM]	45µM*	i	-10%[172 µM]	-3%[70.6 µM]
COCCN1CCCN(C(=O)c2cccc(Cl)c2)c2ccccc21	i	?	i	45µM*	-5%
C[C@@]12CO[C@@H](Cc3ccccc3)O[C@@H]1CC[C@]1(C)[C@@H]2CC[C@@H](O)[C@H]1CC(=O)N1CCCC1	1%	-20%	i	i	-3%
C#CCNC(=O)c1cc(-c2ccc(OC)cc2)nc2c1cnn2C	.	50µM*	.	?	.
O=C(NCc1ccccn1)c1nc2cccnc2n(CCc2ccccc2)c1=O	?	-17%	.	?	.
Cc1noc2c(N(C)C)cc(-c3cccnc3)nc12	i	?	i	-5%[230 µM]	1%[70.6 µM]
Cc1ccc(C(=O)N(C)C2CCc3ccccc32)cc1 (stereo not given)	i	?	?	100µM*	-4%[70.6 µM]
NC(=O)c1cc(-c2ccccc2F)cc2c1OCCN2Cc1cccnc1	-1%[88.5 µM]	?	i	?	-18%[70.6 µM]
Cn1ncc2c(C(=O)N3CCCC3)cc(-c3ccccc3C(F)(F)F)nc21	.	-26%	.	-28%	.
CC(=O)NCc1nnc2n1C(C(=O)NCc1ccccc1)CC2 (stereo not given)	-25%	-24%	.	0%	.
COc1ccccc1C(=O)Nc1cc(C2CCCC2)nn1C	i	?	.	?	.
O=C1NCCCCCCN(S(=O)(=O)c2ccc3c(c2)CCC3)[C@H]2CCC[C@@H]12	-3%	?	i	?	-2%
O=C(NCc1nnc2ccc(-c3ccccc3)nn12)c1cc(F)ccc1Cl	2%	?	i	40µM*	2%
SMILES	GPT2 inhibitor	3T3 cytotox	Luciferase inh	HEK293 tox	hNpr1 antagonist
N#Cc1cccc(CN2Cc3[nH]cnc3C[C@H]2c2nc(-c3cccc([N+](=O)[O-])c3)no2)c1	i	?	i	?	-11%[70.6 µM]
Cn1ncc2c(C(=O)NCc3ccc(F)cc3)cc(C(C)(C)C)nc21	?	?	.	100µM*!	.
CSc1cccc(NC(=O)N2CCC(c3cc(-c4cccc(C)c4)n[nH]3)CC2)c1	?	18µM*	i	45µM*	-20%
NCc1ccc(-c2cc(F)cc(F)c2)cc1	0%[88.5 µM]	50µM*	.	?	.
CN1N=C(N)c2cn([C@@H]3O[C@H](COP(=O)(O)O)[C@@H](O)[C@@H]3O)c3ncnc1c23	14µM*	.	.	.	.
O=C(Nc1ccncc1)c1ccnc(-c2nnc3ccc(N4CCOCC4)nn23)c1	?	89µM*	i	-6%[172 µM]	4%[70.6 µM]
COc1ccc(-n2nc3n(c2=O)CCN(C(=O)c2ccccc2)C3)cc1	i	-28%	.	-19%	.
COCc1ncc(C)n1CCNC(=O)c1cc(-c2cccc(Cl)c2)n[nH]1	i	-16%	i	-17%	2%
Cc1noc2c(N3CCNC(=O)C3)cc(-c3cccc(C(F)(F)F)c3)nc12	4%[88.5 µM]	?	i	?	-25%[70.6 µM]
O=C1CCN(Cc2ccncc2)CCCC(c2nc(-c3cccnc3)no2)CCN1 (stereo not given)	i	-2%	i	i	2%
O=C(c1ccc(Cl)nc1)N1CCC2(CC1)CC(c1cccc(C(F)(F)F)c1)=NO2	.	?	.	35µM*!	.
O=C1CCN(S(=O)(=O)c2ccccc2)CCCN(C2CCCCC2)CCN1	i	-17%	i	0%	0%
CN(C)c1cccc(C(=O)NC2CCCN(c3cc(-c4ccc(F)cc4)[nH]n3)C2)c1 (stereo not given)	-8%	?	16µM*	?	-10%
O=C1NC(=NC2CCCCC2)C2(CCN(Cc3cccnc3)CC2)N1c1cccnc1	i	2%	.	i	.
COc1ccc(-n2nc(C)c([C@@H]3C=C[C@@H](NCc4cccc(Cl)c4)C3)c2C)cc1	-24%[88.5 µM]	25µM*	40µM*	28µM*	?
O=C(C1CCN(Cc2ccccc2-c2ccccc2F)CC1)N1CCCC1	i	?	.	?	.
C=CCn1cc2c3c(cccc31)[C@H](CC(C)C)N[C@H](C(=O)NC1CCCC1)C2	-1%[88.5 µM]	32µM*	i	40µM*	0%[70.6 µM]
CC(=O)N1CCN(c2nccc(Nc3ccccc3F)n2)CC1	i	-26%[138 µM]	.	?	.
COCCC(=O)N1CCc2c(n(Cc3ccc(OC)cc3)n(Cc3ccccc3)c2=O)C1	i	?	i	i	4%[70.6 µM]
CN(c1ccccc1)c1cc(=O)c2ccnc(N3CCOCC3)c2o1	i	28µM*	i	?	2%[70.6 µM]
CN(C)c1ccc(CN2CCCC3(C2)C(=NC2CCCC2)NC(=O)N3c2cc(F)cc(F)c2)cc1 (stereo not given)	-21%	-30%	.	-25%	.
CC(=O)N1CC2(CCN(C(=O)c3ccc(Cl)cc3)CC2)Cc2ccccc21	-5%	10µM*	.	?	.
COc1ccc(C(=O)NC2CCCN(c3ccc4nnc(-c5ccccc5)n4n3)C2)cc1 (stereo not given)	.	?	.	22µM*	.
O=C(CNC(=O)c1cccc(-c2ccc(C(F)(F)F)cc2)c1)NCC1CC1	i	?	.	?	.
O=C1CC(c2ccccc2)N(Cc2ccncc2)CCCN(C(=O)c2ccco2)CCN1 (stereo not given)	-14%	-17%	i	1%	6%
